# High-throughput results from PubChem BioAssay.
# KDM5B inh: blocks human KDM5B histone demethylase activity. 220,000 tested, 2.6% active. AID 1347165. KDM5B demethylase, FDH-coupled NADH fluorescence (FDH is formaldehyde dehydrogenase). Q9UGL1. Potency, µM (titrated, usually from 57.7 µM), actives largely listed as inhibitors; active = well fitted inhibition curve with a large enough effect; note: 0% is about no effect; nearly all actives have a fitted effect of over 70% in size
#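 Compound dilutions met 200 nM (final) KDM5BΔAP for 10 min at room temperature before substrate addition. The substrate mix held 12.5 µM H3K4me3 with cofactors 25 µM α-ketoglutarate and 50 µM Fe²⁺. NADH signal gain over 30 min defined activity.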
# Numbers without * were called inactive; i = inactive. This excerpt belongs to a sample that is enriched for hits. Potency is the fitted concentration of half-maximal effect.
SMILES,KDM5B inh
O=C(Nc1ccc2[nH]ccc2c1)c1ccc(-c2ncc3cnc(C4=CCOCC4)cn23)cc1,i
CN1CCN(c2ccc(NC(=O)c3cccc(F)c3)nc2)CC1,i
O=C(O)/C(=C/c1ccncc1)NC(=O)c1ccccc1,i
NCCNCCc1ccccc1,i
O=C(NCc1cccs1)c1nc(-c2ccc(Cl)cc2Cl)c2ccccn12,28µM*
COc1cccc(CNCc2cccc3[nH]ccc23)c1,i
COc1ccc(-c2cn(C)c(=O)n3cc(CN4CCN(C)CC4)nc23)cn1,i
O=C(Nc1cccc(C(F)(F)F)c1)O[C@@H]1CO[C@H]2[C@@H]1OC[C@@H]2n1cc(-c2ccccn2)nn1,i
CC(C)CNC(=O)C1(CCO)CCN(Cc2ccccc2)C1 (stereo not given),i
COc1ccc(-c2ccc3nnc(CNC(=O)c4cccc(C#N)c4)n3n2)cc1,28µM*
COc1ccc(NC(=O)CC(C)C)c2cccnc12,i
O=C(Cn1cccc1-c1nc(-c2ccc(F)cc2)no1)NC1CCCC1,i
COc1cccc2cc(-c3cc(=O)oc4cc(C)c(C)cc34)oc12,i
CC(Sc1nnc(N2CCOCC2)n1-c1ccccc1)C(=O)c1ccc(Br)cc1 (stereo not given),i
NC(=O)NNC(=S)Nc1ccccc1,i
CCn1nccc1C(=O)N1CCC(N2C(=O)C(OC)C23CCOCC3)CC1 (stereo not given),i
COc1cc(/C=C/c2nc3ccccc3c(=O)n2-c2ccc(C(=O)O)cc2)ccc1O,i
CN(C)c1ncc2c(n1)C(C)(C(=O)Nc1cccc(F)c1)CCC2 (stereo not given),32µM*
CCCOc1ccc(/C=C(/C#N)c2nc3ccccc3[nH]2)cc1,i
O=C(CN1CCN(c2ccccn2)CC1)Nc1cccc(Br)c1,i
COC(=O)C[C@@H]1CCN(C(=O)COc2ccccc2)C[C@@H]1CC1=NCCc2cc(OC)c(OC)cc21,25µM*
Cc1ccc(-n2nnnc2SCC(=O)Nc2cc(C)nn2-c2ccccc2)cc1,i
COc1ccc(-c2nnn(CC(=O)N3CCCC3c3ccc4c(c3)OCCO4)n2)cc1OC (stereo not given),i
CC(=O)NCC(=O)N1CCCn2cc(-c3ccccc3F)nc21,i
Cc1ccc(CNC(=O)N2C[C@@H](F)C[C@H]2C(=O)N2CCc3ccccc3C2)cc1,i
SMILES,KDM5B inh
Cc1cc(C(=O)N[C@H](C)c2onc(-c3cccnc3)c2C(=O)O)nn1C,i
CN1CCN(c2ccc3ncc(Nc4ccc5c(c4)OCCO5)n3n2)CC1,i
Cc1ccc(C(=O)/C=C/c2c(C)n[nH]c2C)cc1C,i
CC(C)COc1ccc(C(=O)N2CCCCC2CCN2CCCCCC2)cc1 (stereo not given),i
C[C@@]1(O)CCN(C(=O)CCc2ccc(-c3cccs3)o2)C[C@@H]1O,13µM*
COc1ccc(C(=O)COC(=O)Cc2ccc(Cl)cc2Cl)cc1,i
COC(=O)c1cc(C(=O)c2cc(F)ccc2O)cc(C(=O)OC)c1O,i
CC(C)(Oc1nn(Cc2cccc(Cl)c2)c2ccccc12)C(=O)NCCN1CCOCC1,i
O=[S+]1([O-])NCC2(CCCN(Cc3ccc(Cl)cc3)C2)Oc2ncccc21 (stereo not given),79µM*
COc1cccc(-c2cc(C(=O)NCc3cccnc3)c3c(c2)N(C)CCO3)c1OC,35µM*
Cn1nc(-c2ccc(NC3CCCCC3)c([N+](=O)[O-])c2)c2ccccc2c1=O,i
O=C(NCCNCc1c[nH]c2ccccc12)c1ccc(F)cc1,i
O=C(CC1CCCC1)N1CCCC(c2nc(C3CCOCC3)no2)C1 (stereo not given),i
Cc1cccc(OC[C@H]2C[C@@H](NC(=O)c3ccccc3)[C@H](O)[C@@H]2O)n1,35µM*
Cc1ccc([S+](=O)([O-])c2nnn3c2nc(NCc2ccncc2)c2ccccc23)cc1C,89µM*
CN1CCCCC1CCNC(=O)c1ccc(N2CCOCC2)nc1 (stereo not given),i
COc1cc(C(=O)NC2CCCc3c2[nH]c2c(Cl)cccc32)cc(OC)c1OC (stereo not given),i
CN1C[C@@H](NC(=O)Nc2ccc(F)cc2F)C[C@H]1c1nc(-c2ccccc2)no1,i
CC(C)(C)OC(=O)N1CCCC(n2c(=O)[nH]c3cccnc32)C1 (stereo not given),i
Cc1ccc(-n2nc(C(=O)NCCN(C)C)c(=O)n(C)c2=O)cc1,i
COc1ccc(-c2ccc3c(n2)c(=O)ncn3Cc2ccccc2)cc1OC,i
Cc1ccnc2nc(C(=O)OC(C)C(=O)c3c[nH]c4ccccc34)nn12 (stereo not given),i
N#CC1=C(SCC(=O)c2ccc(Br)cc2)NC(=O)C(C#N)C12CCCCC2 (stereo not given),i
COCCC1(C(=O)O)CCCN(CC(=O)NCCc2ccccc2)C1 (stereo not given),i
Cc1cc(Cl)ccc1NC(=O)c1ccc(NC(=O)C2=CSCCO2)cc1,i
SMILES,KDM5B inh
O=C(NC(c1ccc(Cl)cc1)c1cccnc1)C1CCCCC1 (stereo not given),i
O=C(CN1Cc2ccccc2C1=O)Nc1ccc(S(=O)(=O)N2CCCCCC2)cc1,i
Cc1nc(N)sc1Cc1ccccc1,i
Cc1ccc(-c2nc(C3CC(=O)N(c4ccc(F)c(Cl)c4)C3)no2)cc1 (stereo not given),i
COCCOC1CCN(C(=O)CCc2nc3ccccc3s2)CC1,i
CCC(CC)CN(CC(=O)NC(N)=O)CC(=O)OC,i
CS(=O)(=O)NC[C@H]1O[C@@H](CC(=O)N2CCN(c3ccccn3)CC2)[C@H](O)[C@@H]1O,35µM*
C=C(C)COc1cc(O)c2c(=O)cc(-c3ccccc3)oc2c1,i
CC(Oc1ccccc1)C(=O)NCc1cccnc1N(C)C (stereo not given),i
COc1ccccc1NC(=O)COc1nc(C(C)C)c2c(c1C#N)CCCC2,i
Cn1nccc1-c1cc2c(cn1)CN(Cc1ccncc1)CCN2,35µM*
Cc1cc(C)c(NC(=O)CN2CCCN(c3ccc(C(F)(F)F)cn3)CC2)c(Cl)c1,i
Cc1noc([C@@H]2C[C@H](NC(=O)Nc3ccccc3)CN2C)n1,i
CC(=O)NCC1CCCN(Cc2ccc(-c3ccccc3C#N)o2)C1 (stereo not given),28µM*
OCc1nc2ccccc2n1CC(O)COc1c(Cl)cccc1Cl (stereo not given),i
O=C(OCc1ccccc1)N1CCC2(C1)C(=NC1CCCC1)NC(=O)N2c1cccnc1 (stereo not given),i
O=C(NCCC1CCN(Cc2ccccc2)CC1)C1CCN(c2cnn(Cc3ccccc3)c(=O)c2)C1 (stereo not given),i
COc1ccc(OC)c(NC(=O)Cn2cccc2-c2nc(-c3ccc(F)cc3)no2)c1,i
CC(C)c1ccc(-c2nc(-c3cccnn3)no2)c(=O)[nH]1,22µM*
CN1Cc2cccn2CC1CNC(=O)c1cccc(F)c1 (stereo not given),25µM*
CCN(CC)C(=O)Oc1ccc2c(=O)c(Oc3ccc(C(=O)OC)cc3)coc2c1,i
O=C(NCc1c[nH]c2ncccc12)C1CCCC1,i
O=C(c1n[nH]c2c1CCCC2)N1CCC(n2cc(-c3nc(-c4ccccc4)no3)nn2)CC1,i
CSc1ccc(-c2ccc3c(c2)C(=O)N2CC[C@H](NC(=O)c4cccs4)[C@H]2C(=O)N3)cc1,25µM*
CCOc1ccc(-c2cc(C(=O)Oc3ccc(F)cc3)no2)cc1,i
COCCOc1ccc2c(n1)CCN(C(=O)CCc1ccccc1)C2,i
OCC1(CC2CC2)CCCN(Cc2ccccc2OC(F)F)C1 (stereo not given),i
Cc1ccc(CNC(=O)C2(CCO)CCN(c3ncccn3)C2)o1 (stereo not given),28µM*
Cc1ccc(-c2nnc3ccc(N4CCCC4)nn23)nc1,i
